Experiment [1] addresses Gonadotropin-releasing hormone receptor (Homo sapiens) (UniProt P30968). Briefly: Human gonadotropin-releasing hormone receptor (GnRHR) small molecule agonists, calcium flux assay in GnRHR-HEK293 cells (AID 1920063). Note: nearly all actives have a fitted effect of over 35% in size. Note: potency is the fitted concentration of half-maximal effect. An outline of the steps:
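Cells: HEK293 stably expressing human GnRHR. Steps: overnight (18 h) culture, 1 h calcium dye loading at 37 C, compound addition, kinetic fluorescence read at 480/540 nm. Each compound tested at 15 concentrations in triplicate.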

Experiment [2] concerns the target KiSS-1 receptor (Homo sapiens) (UniProt Q969F8). The experiment can be described thus: Human kisspeptin (KISS1R) small molecule agonists, calcium flux assay in KISS1R-HEK293 cells (AID 1920064; active = well fitted activation curve with a large enough effect in the repeat runs). An outline of the steps: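 Cells plated and incubated 18 h; dye added, 1 h at 37 C; compounds in DMSO pinned in; signal read at 480/540 nm every second for 3 min. Each compound tested at 15 concentrations in triplicate.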
(In general: A change in cytosolic calcium serves as a functional read-out for many receptors and channels.)

Experiment [3] can be described thus: G protein-coupled receptor (GPCR) small molecule agonists, calcium flux assay: HEK293 wild type cell line counter screen (AID 1920065). An outline of the steps: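 Counter-screen of the Tox21 10K library for non-specific calcium release: dye-loaded cells received compounds in DMSO and were monitored by kinetic fluorescence (480/540 nm, 3 min). Fifteen concentrations, run in triplicate.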

Experiment [4] can be described thus: p53 small molecule agonists, cell-based qHTS assay with human liver microsomes (AID 1963577).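 Note: p53 response element beta-lactamase reporter cells with liver microsomes plus NADPH.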 An outline of the steps: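 16 h, 37 C exposure of p53RE-bla cells to compounds with human liver microsomes and NADPH (0.5 mg/mL final each); detection via LiveBLAzer mixture, 2 h dark at room temperature.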
For orientation: qHTS replaces the single test concentration by a dilution series.

A short description of experiment [5]: p53 small molecule agonists, cell-based qHTS assay with rat liver microsomes (AID 1963578). An outline of the steps:
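With rat liver microsomes and NADPH present (0.5 mg/mL final each), p53RE-bla cells are treated with compound for 16 h at 37 C. LiveBLAzer detection mixture is then applied for 2 h at room temperature in the dark.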

A short description of experiment [6]: p53 small molecule agonists, cell-based qHTS assay with human liver microsomes: qHTS cell viability counter screen (AID 1963579). Note: nearly all actives have a fitted effect of over 45% in size. An outline of the steps:
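In this multiplexed counter screen, the reporter plates were subsequently treated with CellTiter-Glo so that cell viability, reflected by luminescence, could be recorded for p53RE-bla cells dosed 16 h with compounds under microsomal activation (HLM and NADPH).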

Experiment [7] can be described thus: p53 small molecule agonists, cell-based qHTS assay with rat liver microsomes: qHTS cell viability counter screen (AID 1963580). Note: nearly all actives have a fitted effect of over 45% in size. Note: potency is the fitted concentration of half-maximal effect. An outline of the steps:
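p53RE-bla HCT-116 cells (4,000/well) rested 5 h at 37 C, then given Tox21 compounds in DMSO with rat liver microsomes (0.5 mg/mL final) plus NADPH (0.5 mg/mL final) for 16 h at 37 C. Viability read by CellTiter-Glo luminescence after 30 min at room temperature.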

Experiment [8] is described as follows: cAMP Responsive Elements (CRE) small molecule antagonists, cell-based qHTS assay (AID 1963591; active = well fitted inhibition curve with a large enough effect in the signal ratio in the repeat runs, not every such curve was filed as active; the % refers to the signal ratio; note: potency is the fitted concentration of half-maximal effect). An outline of the steps:
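Antagonist mode: test compounds are co-incubated with the adenylyl cyclase activator NKH477 (0.25 uM final) on CRE-bla HEK293T cells for 3 h at 37 °C, followed by LiveBLAzer substrate loading.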

The target in experiment [9] is D(2) dopamine receptor (Homo sapiens) (UniProt P14416). Briefly: Dopamine D2 receptor (DRD2) small molecule agonists, cell-based qHTS assay (AID 1963594). Note: nearly all actives have a fitted effect of over 35% in size. An outline of the steps: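 HEK293 cells stably expressing DRD2 were cultured 24 h at 37 C, then given Ro20-1724 (0.1 mM final) and compounds for 10 min at room temperature. NKH477 (200nM) was then added for 30 min. cAMP was read by HTRF.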
D(2) dopamine receptor (Homo sapiens), sequence (P14416 whole entry, looked up): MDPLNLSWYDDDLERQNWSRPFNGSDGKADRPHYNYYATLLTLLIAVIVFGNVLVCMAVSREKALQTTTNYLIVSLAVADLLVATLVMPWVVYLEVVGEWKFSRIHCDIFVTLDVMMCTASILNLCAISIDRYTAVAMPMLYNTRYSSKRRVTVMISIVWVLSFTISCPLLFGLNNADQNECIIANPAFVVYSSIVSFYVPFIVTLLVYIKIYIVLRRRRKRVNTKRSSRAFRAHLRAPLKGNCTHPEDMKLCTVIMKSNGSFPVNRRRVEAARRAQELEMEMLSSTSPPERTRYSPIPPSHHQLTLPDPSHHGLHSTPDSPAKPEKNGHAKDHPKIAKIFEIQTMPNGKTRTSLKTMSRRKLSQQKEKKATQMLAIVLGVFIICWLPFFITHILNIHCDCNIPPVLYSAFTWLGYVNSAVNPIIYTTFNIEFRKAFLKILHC

Experiment [10] shares this target. Briefly: Dopamine D2 receptor (DRD2) small molecule antagonists, cell-based qHTS assay (AID 1963595; active = well fitted inhibition curve with a large enough effect in the signal ratio in the repeat runs, with a control signal flat; the % refers to the signal ratio; note: potency is the fitted concentration of half-maximal effect). An outline of the steps:
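Cells were plated and grown for 24 h at 37 °C. Ro20-1724 (0.1 mM final) went in first, then compound for 10 min. NKH477 (200 nM) with quinpirole (12 nM) followed for 30 min at RT, then HTRF detection reagents for 1 h.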

The nature of experiment [11]: p53 small molecule agonists, cell-based qHTS assay: qHTS cell viability counter screen (AID 1963581). Note: nearly all actives have a fitted effect of over 45% in size. An outline of the steps: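 Cells: HCT-116 with p53 response element-driven beta-lactamase. Treatment: 16 h, 37 C, compounds in DMSO. Read: CellTiter-Glo luminescence after 30 min RT.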
Experiment [12] has as its target 5-hydroxytryptamine receptor 2A (Homo sapiens) (UniProt P28223). The experiment can be described thus: 5-hydroxytryptamine receptor 2A (HTR2A) small molecule agonists, cell-based qHTS assay (AID 1963587). Note: nearly all actives have a fitted effect of over 30% in size. An outline of the steps:
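HTR2A-CHO cells, plated 18 h at 37 C/5% CO2, dye-loaded 1 h at 37 C; compounds in DMSO added by pin tool (agonist mode). Intracellular calcium flux read as kinetic fluorescence on FDSS over 2 min at 1 s intervals.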

Experiment [13] addresses Muscarinic acetylcholine receptor M1 (Homo sapiens) (UniProt P11229). The experiment can be described thus: Cholinergic receptor muscarinic 1 (CHRM1) small molecule antagonists, cell-based qHTS assay (AID 1963588). Note: nearly all actives have a fitted effect of over 40% in size. An outline of the steps: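 CHRM1-CHO calcium-flux assay, antagonist mode. Cells were seeded 18 h, dye-loaded 1 h at 37 C and given compound for 5 min at RT, then acetylcholine was added at 50nM. FDSS fluorescence was read 3 min; 15 concentrations, three runs.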

The target is the same in experiment [14]. Briefly: Cholinergic receptor muscarinic 1 (CHRM1) small molecule agonists, cell-based qHTS assay (AID 1963589). Note: nearly all actives have a fitted effect of over 35% in size. An outline of the steps:
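Agonist-mode qHTS in CHO cells stably carrying human muscarinic M1. Intracellular calcium is tracked by fluorescence every second after compound transfer; each compound runs at 15 concentrations in three independent runs.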

The target in experiment [15] is Beta-2 adrenergic receptor (Homo sapiens) (UniProt P07550). The experiment can be described thus: Adrenergic beta2 receptor (ADRB2) small molecule antagonists, cell-based qHTS assay (AID 1963592). Note: nearly all actives have a fitted effect of over 50% in size. Note: potency is the fitted concentration of half-maximal effect. An outline of the steps:
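Cells (CHO, stable ADRB2 overexpression) incubated 18-20hr at 37C; compounds added from DMSO; agonist mix (1nM isoproterenol, 100uM IBMX, 25uM Ro-20-1724) added; 0.5hr RT; d2-cAMP and anti-cAMP-cryptate added; 1hr RT; 665/615 nm read.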

Experiment [16] can be described thus: p53 small molecule agonists, cell-based qHTS assay (AID 1963582; active = well fitted activation curve with a large enough effect in the signal ratio in the repeat runs, not every such curve was filed as active; the % refers to the signal ratio). An outline of the steps: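 Quantitative HTS in p53RE-bla cells: after a 5 h settling period, compounds delivered in DMSO were left on cells for 16 h at 37 C, and reporter induction was measured as fluorescence following 2 h substrate loading.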
The target of experiment [17] is 5-hydroxytryptamine receptor 2A (Homo sapiens) (UniProt P28223). Briefly: 5-hydroxytryptamine receptor 2A (HTR2A) small molecule antagonists, cell-based qHTS assay (AID 1963586). Note: nearly all actives have a fitted effect of over 45% in size. An outline of the steps: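 Antagonist-mode intracellular calcium assay: DOI (4 nM) added after 5 min compound pre-incubation at room temperature to dye-loaded HTR2A-CHO cells. Fluorescence followed for 3 min, sampled every second.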
5-hydroxytryptamine receptor 2A (Homo sapiens), sequence (P28223 whole entry, looked up): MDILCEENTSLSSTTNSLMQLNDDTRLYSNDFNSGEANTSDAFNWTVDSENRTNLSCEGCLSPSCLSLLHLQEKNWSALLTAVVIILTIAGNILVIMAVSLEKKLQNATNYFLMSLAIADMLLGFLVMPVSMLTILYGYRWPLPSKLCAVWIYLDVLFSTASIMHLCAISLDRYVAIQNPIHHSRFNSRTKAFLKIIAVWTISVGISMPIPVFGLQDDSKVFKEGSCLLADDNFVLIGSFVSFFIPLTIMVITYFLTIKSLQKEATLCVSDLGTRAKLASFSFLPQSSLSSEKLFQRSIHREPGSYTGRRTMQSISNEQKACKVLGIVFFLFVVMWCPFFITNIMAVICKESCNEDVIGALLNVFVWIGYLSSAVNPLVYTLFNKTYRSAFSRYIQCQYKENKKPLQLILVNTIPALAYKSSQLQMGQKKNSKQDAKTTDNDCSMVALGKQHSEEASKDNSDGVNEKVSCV

Experiment [18] can be described thus: cAMP Responsive Elements (CRE) small molecule agonists, cell-based qHTS assay (AID 1963590). An outline of the steps:
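Agonist mode qHTS in CRE-bla HEK 293T cells: compounds dosed from DMSO for 3 h at 37 C/5% CO2, followed by LiveBLAzer B/G FRET substrate for 2 h at room temperature.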

In experiment [19] the target is Beta-2 adrenergic receptor (Homo sapiens) (UniProt P07550). The experiment can be described thus: Adrenergic beta2 receptor (ADRB2) small molecule agonists, cell-based qHTS assay (AID 1963593).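 Note: CHO cells stably overexpressing human ADRB2.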 An outline of the steps: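 CHO cells stably over-expressing ADRB2 were plated overnight at 37C, then dosed with compounds plus a stimulation mix containing 100uM IBMX and 25uM Ro-20-1724 for 0.5hr at room temperature. cAMP was measured by HTRF competition, 1hr.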
Beta-2 adrenergic receptor (Homo sapiens), sequence (P07550 whole entry, looked up): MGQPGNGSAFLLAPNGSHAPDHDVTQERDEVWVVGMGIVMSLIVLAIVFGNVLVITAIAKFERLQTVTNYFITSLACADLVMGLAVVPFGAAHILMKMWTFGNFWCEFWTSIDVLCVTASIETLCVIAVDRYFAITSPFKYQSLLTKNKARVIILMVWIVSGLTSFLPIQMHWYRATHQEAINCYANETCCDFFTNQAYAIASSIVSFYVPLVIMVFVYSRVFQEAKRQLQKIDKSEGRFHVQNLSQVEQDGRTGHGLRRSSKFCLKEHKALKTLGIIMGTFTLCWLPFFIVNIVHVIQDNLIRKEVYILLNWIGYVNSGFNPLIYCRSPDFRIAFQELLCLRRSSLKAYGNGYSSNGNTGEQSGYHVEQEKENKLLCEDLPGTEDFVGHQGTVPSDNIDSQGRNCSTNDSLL

Records with an inconclusive call do not appear. Activity calls are given as the source filed them. Unless noted, calls come from the whole dose curve.

Gonadotropin-releasing hormone receptor (Homo sapiens), sequence (P30968 whole entry, looked up): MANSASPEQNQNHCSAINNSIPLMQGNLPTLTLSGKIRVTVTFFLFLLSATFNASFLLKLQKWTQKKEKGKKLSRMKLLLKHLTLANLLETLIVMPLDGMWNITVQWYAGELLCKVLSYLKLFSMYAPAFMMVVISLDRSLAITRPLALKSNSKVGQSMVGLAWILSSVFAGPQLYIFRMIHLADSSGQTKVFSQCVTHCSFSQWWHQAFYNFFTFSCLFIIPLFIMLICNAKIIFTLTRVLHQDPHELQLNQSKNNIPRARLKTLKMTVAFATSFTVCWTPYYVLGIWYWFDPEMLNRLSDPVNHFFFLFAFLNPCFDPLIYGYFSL
KiSS-1 receptor (Homo sapiens), sequence (Q969F8 whole entry, looked up): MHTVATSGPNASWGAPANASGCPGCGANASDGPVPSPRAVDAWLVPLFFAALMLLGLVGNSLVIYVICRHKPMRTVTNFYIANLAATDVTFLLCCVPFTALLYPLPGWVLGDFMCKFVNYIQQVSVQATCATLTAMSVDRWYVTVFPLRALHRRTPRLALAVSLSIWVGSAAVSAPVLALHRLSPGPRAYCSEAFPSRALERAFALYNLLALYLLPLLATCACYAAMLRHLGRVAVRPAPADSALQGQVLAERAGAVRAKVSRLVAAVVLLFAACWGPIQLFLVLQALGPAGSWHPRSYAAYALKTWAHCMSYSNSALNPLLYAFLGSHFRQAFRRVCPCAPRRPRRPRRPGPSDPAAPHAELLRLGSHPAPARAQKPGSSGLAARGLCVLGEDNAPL
Muscarinic acetylcholine receptor M1 (Homo sapiens), sequence (P11229 whole entry, looked up): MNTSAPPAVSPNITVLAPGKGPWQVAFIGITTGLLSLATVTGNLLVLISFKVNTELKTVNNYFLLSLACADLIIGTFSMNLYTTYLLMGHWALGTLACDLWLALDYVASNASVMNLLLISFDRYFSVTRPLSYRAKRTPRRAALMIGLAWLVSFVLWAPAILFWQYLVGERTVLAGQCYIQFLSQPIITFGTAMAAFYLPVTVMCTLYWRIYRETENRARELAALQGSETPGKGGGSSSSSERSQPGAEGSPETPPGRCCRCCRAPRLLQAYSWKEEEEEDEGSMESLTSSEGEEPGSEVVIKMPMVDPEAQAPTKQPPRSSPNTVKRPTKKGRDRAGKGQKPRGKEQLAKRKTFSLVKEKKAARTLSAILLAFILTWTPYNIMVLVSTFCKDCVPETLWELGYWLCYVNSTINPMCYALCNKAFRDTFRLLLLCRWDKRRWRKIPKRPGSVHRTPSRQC

On to `CCCCCCCCNC(C)C(O)c1ccc(SC(C)C)cc1` (configuration not stated), for which the figures for the Potency in [1], in experiment [7] and in experiment [8] were 16.9 µM (active), 19.9 µM (active) and 23.7 µM (active), respectively. Also, the Potency entry in [2], in experiment [3], in experiment [4], in [5], in experiment [6] and in experiment [9] was “inactive” each time. For the same molecule, the Potency entry in [10] was “inactive”.

On to `Cc1cc2c(cc1C(F)(F)F)N(C(=O)Nc1ccc(Oc3cccnc3C)nc1)CC2`, for which the Potency result in experiment [1], in [2], in [3], in [4], in experiment [5] and in experiment [7] was “inactive” each time. Besides, the Potency result in experiment [11], in experiment [12], in experiment [13], in experiment [14] and in [9] was “inactive” throughout. Also, the Potency in experiment [15] was 27.7 µM (active); in experiment [10], 6.2 µM (active).

For `CN1CCC[C@@H]1CCO[C@](C)(c1ccccc1)c1ccc(Cl)cc1`, the Potency entry in [1], in experiment [2], in [3], in experiment [4], in experiment [5] and in experiment [6] was “inactive” in each case. Further, the Potency result in [7], in [11], in [16] and in experiment [9] was “inactive” throughout.

Regarding `CCOC(=O)/C=C/c1ccccc1`, the Potency entry in experiment [1], in experiment [2], in [3], in [4], in experiment [5] and in experiment [6] was “inactive” throughout. The Potency result in [7], in experiment [11], in experiment [16], in experiment [17], in experiment [12] and in [13] was “inactive” each time. Besides, the Potency entry in experiment [18], in [8], in [15], in experiment [19], in experiment [9] and in experiment [10] was “inactive” throughout.

In the case of `C=C(C)C(=O)OCC(O)COc1ccc(C(C)(C)c2ccc(OCC(O)COC(=O)C(=C)C)cc2)cc1` (configuration not stated), the Potency entry in experiment [1], in experiment [2], in experiment [3], in experiment [4], in [5] and in experiment [7] was “inactive” each time. Moreover, the Potency result in experiment [11], in [12], in experiment [13], in [9] and in experiment [10] was “inactive” each time.

Take `CC[C@H]1OC(=O)[C@H](C)[C@@H](O[C@H]2C[C@@](C)(OC)[C@@H](O)[C@H](C)O2)[C@H](C)[C@@H](O[C@@H]2O[C@H](C)C[C@H](N(C)C)[C@H]2O)[C@](C)(O)C[C@@H](C)CN(C)[C@H](C)[C@@H](O)[C@]1(C)O`: the Potency result in experiment [1], in experiment [2], in [3], in [4], in experiment [5] and in experiment [6] was “inactive” throughout. The Potency result in [7], in experiment [11], in experiment [16], in experiment [18], in experiment [15] and in experiment [19] was “inactive” throughout. In addition, the Potency entry in experiment [9] and in experiment [10] was “inactive” throughout.

With `CCC(C)OC(=O)N1CCCCC1CCO` (configuration not stated), the Potency result in experiment [1], in experiment [2], in experiment [3], in experiment [4], in experiment [5] and in experiment [6] was “inactive” throughout. In addition, the Potency entry in experiment [7], in experiment [11], in experiment [16], in experiment [17], in experiment [13] and in experiment [14] was “inactive” each time. For the same molecule, the Potency result in experiment [18], in experiment [8], in [15], in experiment [9] and in [10] was “inactive” each time.

With `O=C(N/N=C/c1ccc([N+](=O)[O-])o1)c1ccc(O)cc1`, the Potency result in experiment [1], in experiment [2], in [3], in experiment [4], in experiment [5] and in [7] was “inactive” in each case. The Potency entry in experiment [11], in experiment [17], in [12], in [13], in experiment [14] and in experiment [15] was “inactive” in each case. In addition, the Potency result in [9] and in [10] was “inactive” each time.
